In PubChem BioAssay (NCI) one finds growth data, which are given here for seven molecules.

The panel holds about 83,000 compounds, 20% with a hit somewhere; the sample as a whole holds those more often.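 96-well plates, one dose, 48 hours. Percent growth reported; active if below 10.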 A number with no mark means an inactive call. Active and inactive are the calls of the source.

Some test systems named below: NCI-H23 lung; NCI-H226 lung; NCI-H322M lung; HOP-62 NSCLC; NCI-H460 lung; HOP-92 NSCLC; NCI-H522 lung; A549/ATCC NSCLC; 786-0 renal; COLO 205 colon; DU-145 prostate; K-562 leukemia; MALME-3M melanoma; MDA-MB-231 breast; RXF 393 renal; SF-268 CNS; SF-295 CNS; SF-539 CNS; UACC-257 melanoma; M14 melanoma.
Common to all, as to assay: NCI-60 one-dose screen, 48 h (100 = growth as untreated, 0 = no growth, -100 = all killed)
Common to all, as to details: 10 µM unless noted

Take `C#CCOc1ccc2ncnc(Nc3ccc(NC(=O)C=C)cc3)c2c1`: the growth in the assay with NCI-H23 lung was 2.09% (active); in the assay on NCI-H226 lung it was 97.7%; in the assay on NCI-H322M lung, 69.5%; in the assay with HOP-62 NSCLC, 78.5%; with NCI-H460 lung it was 24.1%; with HOP-92 NSCLC, -36.8% (active). The growth is -75.7% (active) with NCI-H522 lung; 80% in the assay on A549/ATCC NSCLC; -37.7% (active) in the assay with 786-0 renal; -57.6% (active) in the assay on COLO 205 colon; -29.8% (active) in the assay with DU-145 prostate; -35.7% (active) with K-562 leukemia. In addition, the growth was -74.4% (active) with MALME-3M melanoma; -71.7% (active) with MDA-MB-231 breast; -80.6% (active) with RXF 393 renal; 6.18% (active) with SF-268 CNS; 83.2% in the assay on SF-295 CNS; -10.4% (active) in the assay with SF-539 CNS. The values for the growth with UACC-257 melanoma and in the assay with M14 melanoma were -26.3% (active) and -52.4% (active), respectively.

Take `Nc1ncc(-c2ccc3ncnc(Nc4cccc(Cl)c4)c3c2)cn1`: the growth was 58.9% in the assay with NCI-H23 lung; 51.3% in the assay with NCI-H226 lung; 4.75% (active) with NCI-H322M lung; 37.8% in the assay on HOP-62 NSCLC; 54.8% in the assay on NCI-H460 lung; 11.8% with HOP-92 NSCLC. Besides, the growth in the assay with NCI-H522 lung was 3.25% (active); in the assay on A549/ATCC NSCLC it was 35.1%; in the assay on 786-0 renal, 40.8%; with COLO 205 colon, 51.2%; with DU-145 prostate, 28.9%; with K-562 leukemia, 58.2%. The growth in the assay on MALME-3M melanoma was 40.4%; with MDA-MB-231 breast, 42.1%; in the assay on RXF 393 renal, 25.2%; in the assay on SF-268 CNS it was 42%; with SF-295 CNS, 44.2%; in the assay with SF-539 CNS, 54.2%. Also, the growth with UACC-257 melanoma is 65.7%; in the assay with M14 melanoma, 60.6%.

Turning to `CNC(=O)c1ccccc1Oc1nc(Nc2cc(OC)c(OC)c(OC)c2)ncc1Br`, the growth with NCI-H23 lung is 55.2%; with NCI-H226 lung, 21.8%; with NCI-H322M lung, 58.5%; in the assay with HOP-62 NSCLC it was 49.7%; with NCI-H460 lung, 43.9%; in the assay with HOP-92 NSCLC, 60.6%. Besides, the growth with NCI-H522 lung is 53.9%; with A549/ATCC NSCLC, 46.4%; in the assay on 786-0 renal, 48.9%; with COLO 205 colon it was -12.6% (active); in the assay with DU-145 prostate it was 58.1%; in the assay on K-562 leukemia, 77.2%. For the same molecule, the growth is 82.3% in the assay with MALME-3M melanoma; 75.4% with MDA-MB-231 breast; 40.3% in the assay with RXF 393 renal; 59.3% in the assay with SF-268 CNS; 53% in the assay with SF-295 CNS; 71.1% with SF-539 CNS. The values for the growth in the assay on UACC-257 melanoma and with M14 melanoma were 77% and 47.7%, respectively.

`COc1ccc(Nc2nnc(-c3ccc(OC)c(OC)c3)o2)cc1`: the growth with NCI-H23 lung is 74.1%; in the assay with NCI-H226 lung, 85.3%; with NCI-H322M lung, 87.4%; with HOP-62 NSCLC, 84.9%; in the assay with NCI-H460 lung, 100%; in the assay with HOP-92 NSCLC, 66.4%. Further, the growth in the assay with NCI-H522 lung is 62.8%; with A549/ATCC NSCLC, 83.9%; in the assay with 786-0 renal, 91.9%; with COLO 205 colon, 99.5%; in the assay on DU-145 prostate it was 90.9%; in the assay with K-562 leukemia, 80.2%. The growth with MALME-3M melanoma is 106%; with MDA-MB-231 breast, 55.7%; with RXF 393 renal it was 102%; with SF-268 CNS it was 80.8%; in the assay with SF-295 CNS, 101%; with SF-539 CNS, 92.1%. Moreover, the growth in the assay on UACC-257 melanoma was 102%; in the assay with M14 melanoma, 100%.

For `CCCCC1=C(P(=O)(O)O)N[C@H](C(=O)O)CS1`, the growth in the assay on NCI-H23 lung is 97.5%; with NCI-H226 lung it was 95.5%; in the assay on NCI-H322M lung, 73.8%; with HOP-62 NSCLC it was 89.4%; with NCI-H460 lung, 107%; in the assay with HOP-92 NSCLC, 89.5%. Also, the growth with NCI-H522 lung was 83.2%; in the assay with A549/ATCC NSCLC it was 92%; with 786-0 renal, 95.1%; in the assay on COLO 205 colon, 108%; in the assay on DU-145 prostate, 104%; in the assay on K-562 leukemia, 93.1%. The growth with MALME-3M melanoma was 96.3%; in the assay on MDA-MB-231 breast it was 90.6%; in the assay on RXF 393 renal it was 93.5%; with SF-268 CNS, 98.6%; in the assay with SF-295 CNS, 85.9%; with SF-539 CNS, 93.1%. Further, the figures for the growth in the assay with UACC-257 melanoma and with M14 melanoma were 86.6% and 92.7%, respectively.

Take `Cc1nc2sc(C(=O)Nc3cccc4ccccc34)c(N)c2cc1C(O)c1ccccc1` (stereo not given): the growth in the assay on NCI-H23 lung is 7.51% (active); with NCI-H226 lung it was 46.1%; in the assay with NCI-H322M lung it was 51.4%; in the assay on HOP-62 NSCLC, 20.4%; in the assay with NCI-H460 lung, 0.274% (active); in the assay on HOP-92 NSCLC, 34%. Further, the growth is -25.3% (active) in the assay with NCI-H522 lung; 9.88% (active) in the assay on A549/ATCC NSCLC; 16.1% in the assay on 786-0 renal; -58.2% (active) with COLO 205 colon; 5.38% (active) in the assay with DU-145 prostate; 4.79% (active) with K-562 leukemia. Moreover, the growth is 46.9% in the assay on MALME-3M melanoma; 17.1% in the assay on MDA-MB-231 breast; 36.2% in the assay with RXF 393 renal; 23.5% in the assay with SF-268 CNS; 10.2% with SF-295 CNS; -7.12% (active) with SF-539 CNS. In addition, the growth was 51.6% in the assay with UACC-257 melanoma and 7.59% (active) in the assay with M14 melanoma.

Take `O=C(Nc1nc(-c2ccc(Cl)cc2)nc2c1sc(=S)n2-c1ccccc1)C(F)(F)F`: the growth in the assay on NCI-H23 lung is 49.2%; in the assay with NCI-H226 lung it was 23.7%; in the assay on NCI-H322M lung, 49.4%; in the assay with HOP-62 NSCLC, 9.09% (active); with NCI-H460 lung, 13.6%; with HOP-92 NSCLC, -4.79% (active). For the same molecule, the growth is 25.2% with NCI-H522 lung; 19.5% in the assay on A549/ATCC NSCLC; -72.1% (active) in the assay on 786-0 renal; 21% in the assay with COLO 205 colon; 37.5% with DU-145 prostate; 57.2% in the assay with K-562 leukemia. Besides, the growth with MALME-3M melanoma was 21.2%; in the assay on MDA-MB-231 breast, 37.5%; in the assay with RXF 393 renal it was 29%; in the assay with SF-268 CNS, 36.1%; with SF-295 CNS, 7.16% (active); with SF-539 CNS, 8.63% (active). For the same molecule, the results for the growth in the assay on UACC-257 melanoma and with M14 melanoma were 51.1% and 40.3%, respectively.
